Screens (PubChem)
The entries come from a sample that favours hits as a whole.
miR122 inh = miR-122 suppressors via Renilla sensor increase, primary screen, cell-based, Huh7 psiCHECK-miR122, Renilla luciferase, single point. 48 h. activation, % at 12.5 µM. hit rate 0.14% among 340,000. AID 623901, 2012;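 active = mean activation of 30% or more, with every replicate also reaching 30%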;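 note: 0% = median of neutral control wells and 100% = median of positive control wells; higher luciferase signal means stronger suppression of miR-122 activity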
Numbers without * were called inactive.

SMILES	miR122 inh
Cc1noc(C)c1NC(=O)N(C)C[C@H]1Oc2cc(C#CCC(C)C)ccc2S(=O)(=O)N([C@@H](C)CO)C[C@H]1C	-54.4
CCCNC(=O)N(C)C[C@@H]1Oc2cc(C#CC(C)C)ccc2S(=O)(=O)N([C@H](C)CO)C[C@@H]1C	-8.9
COc1ccccc1C#Cc1ccc2c(c1)O[C@H](CN(C)Cc1cncnc1)[C@H](C)CN([C@@H](C)CO)S2(=O)=O	-12.0
C[C@@H]1CN([C@@H](C)CO)C(=O)c2cc(-c3ccccc3)cnc2O[C@H]1CN(C)C(=O)Nc1ccc2c(c1)OCO2	-7.6
CC(C)CC#Cc1ccc2c(c1)O[C@@H](CN(C)C(=O)C1CCOCC1)[C@@H](C)CN([C@@H](C)CO)S2(=O)=O	-29.2
CCCNC(=O)N(C)C[C@H]1Oc2cc(C#CCOC)ccc2S(=O)(=O)N([C@H](C)CO)C[C@H]1C	-9.7
COc1ccccc1-c1ccc2c(c1)O[C@H](CN(C)S(=O)(=O)c1ccc(C)cc1)[C@H](C)CN([C@H](C)CO)S2(=O)=O	-55.5
C[C@@H]1CN([C@H](C)CO)S(=O)(=O)c2ccc(-c3cncnc3)cc2O[C@H]1CN(C)C(=O)Cc1cccnc1	-0.8
COCC(=O)N(C)C[C@H]1Oc2ncc(/C=C/c3ccccc3)cc2C(=O)N([C@@H](C)CO)C[C@H]1C	8.3
COc1ccc(-c2ccc3c(c2)O[C@H](CN(C)C(=O)c2ccccc2F)[C@H](C)CN([C@H](C)CO)S3(=O)=O)cc1	3.5
C[C@H](CO)N1C[C@H](C)[C@@H](CN(C)C(=O)C2CCCCC2)Oc2ncc(C#CCc3ccccc3)cc2C1=O	-36.4
CC(C)CC#Cc1cnc2c(c1)C(=O)N([C@H](C)CO)C[C@@H](C)[C@@H](CN(C)C(=O)Nc1cc(F)ccc1F)O2	10.1
C[C@H]1CN([C@@H](C)CO)C(=O)c2cc(C#CC3(O)CCCC3)cnc2O[C@@H]1CN(C)S(=O)(=O)c1ccccc1	-2.9
C[C@H](CO)N1C[C@H](C)[C@@H](CN(C)S(C)(=O)=O)Oc2cc(C3=CCCCC3)ccc2S1(=O)=O	-13.3
CCCC#Cc1ccc2c(c1)O[C@@H](CN(C)C(=O)c1cccnc1)[C@@H](C)CN([C@@H](C)CO)S2(=O)=O	-12.0
CCc1nnc(SCC(=O)Nc2ccc(N3CCOCC3)cc2)o1	31.6*
CN1C(=O)c2cc(NC(=O)Nc3ccccc3F)ccc2OC[C@@H]2O[C@@H](CC(=O)NCc3ccc(-c4ccccc4)cc3)CC[C@H]21	47.8*
C[C@H](CO)N1C[C@H](C)[C@H](CN(C)C(=O)Cc2ccncc2)Oc2ncc(C#CCN(C)C)cc2C1=O	-6.0
COc1ccc(C#Cc2ccc3c(c2)O[C@H](CN(C)C(=O)NC2CCCCC2)[C@H](C)CN([C@@H](C)CO)S3(=O)=O)cc1	6.2
Cc1cccc(NC(=O)Nc2ccc3c(c2)C(=O)N(C)[C@@H]2CC[C@@H](CC(=O)NCc4ccccc4Cl)O[C@H]2CO3)c1	55.0*
C[C@H]1CN([C@@H](C)CO)C(=O)c2cc(C#CC3(O)CCCC3)cnc2O[C@@H]1CN(C)Cc1ccncc1	2.3
O=C(c1cccnc1)N1C[C@H]2[C@@H](c3ccccc31)[C@H](CO)N2C(=O)C1CCCC1	40.0*
COc1cccc(-c2cnc3c(c2)C(=O)N([C@@H](C)CO)C[C@H](C)[C@H](CN(C)CC2CCOCC2)O3)c1	8.4
Cc1ccc(C(=O)OCn2ncc(Cl)c(Cl)c2=O)cc1	74.4*
O=S(=O)(c1ccc(F)cc1)N1C[C@H]2[C@@H](c3ccccc31)[C@@H](CO)N2Cc1ccc2c(c1)OCO2	-100.0
SMILES	miR122 inh
C[C@H]1CN([C@@H](C)CO)C(=O)c2cc(-c3ccccc3)cnc2O[C@@H]1CN(C)C(=O)Nc1ccc2c(c1)OCO2	1.0
C[C@@H](O)C#Cc1ccc2c(c1)O[C@H](CN(C)Cc1cncnc1)[C@@H](C)CN([C@@H](C)CO)S2(=O)=O	-0.1
COc1ccc2[nH]c(=O)c(COC(=O)c3ccco3)cc2c1	30.8*
C[C@@H]1CN([C@@H](C)CO)C(=O)c2cc(Br)cnc2O[C@@H]1CN(C)C(=O)CN1CCOCC1	4.7
COc1cc2c(cc1OC)C(c1ccc(-c3ccc(Cl)c(Cl)c3)o1)=NCC2	44.2*
C[C@H](CO)N1C[C@H](C)[C@H](CN(C)Cc2cncnc2)Oc2cc(-c3ccccc3)ccc2S1(=O)=O	1.9
COc1ccccc1-c1cnc2c(c1)C(=O)N([C@H](C)CO)C[C@H](C)[C@@H](CN(C)CC1CCCC1)O2	3.3
COCC(=O)Nc1ccc2c(c1)C(=O)N(C)[C@H]1CC[C@@H](CC(=O)O)O[C@H]1CO2	-262.5
CC(C)C#Cc1cnc2c(c1)C(=O)N([C@H](C)CO)C[C@@H](C)[C@@H](CN(C)Cc1ccccn1)O2	4.6
CCC(=O)N(C)C[C@H]1Oc2cc(C#Cc3cccnc3)ccc2S(=O)(=O)N([C@@H](C)CO)C[C@@H]1C	-21.7
C[C@H](CO)N1C[C@H](C)[C@H](CN(C)S(=O)(=O)c2ccccc2F)Oc2cc(C#Cc3ccccc3)ccc2S1(=O)=O	-10.9
CCC(=O)Nc1ccc2c(c1)C(=O)N(C)C[C@H](OC)[C@@H](C)CN(C(C)=O)[C@@H](C)CO2	-2.6
CCC(=O)N(C)C[C@@H]1Oc2cc(-c3cccnc3)ccc2S(=O)(=O)N([C@H](C)CO)C[C@H]1C	-0.8
CO[C@H]1CN(C)C(=O)c2cc(NC(=O)Nc3ccccc3)ccc2OC[C@@H](C)NC[C@H]1C	-0.4
COC(=O)[C@@H]1Cc2c([nH]c3ccccc23)C(C)(C)N1C(=O)CCl	32.2*
